Test results from PubChem BioAssay (NCATS).
Where “and” joins values, the source holds several entries; their conditions need not be identical. Equal entries are not always repeated. Records with an inconclusive call do not appear. Values without a mark were called inactive. Calls of active or inactive are those of the source. Calls come from the whole dose curve; as a rule, active = well fitted curve in the direction sought with a large enough effect; inconclusive = small, poorly fitted or top-dose-only effect, or another doubt; inactive = no such curve, though single readings can be large or run the other way.
% is set by controls: 0 for no effect and ±100 for the full control effect; potency is the fitted concentration of half-maximal effect.

Experiment: qHTS Assay for Identifying Gametocytocidal Compounds (AID 743244);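 for max response: actives lower the fluorescent signal which means gametocytes are killed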
Conditions: P. falciparum 3D7 stage III-V gametocytes, alamarBlue, 72 h; max response: active compounds read low
Outline: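 In this qHTS viability screen, late-stage 3D7 gametocytes are incubated with compound for 72 h, then with alamarBlue for 24 h; reduced resorufin fluorescence marks killing.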
Compound `CS(=O)(=O)Nc1cc2occ(NC=O)c(=O)c2cc1Oc1ccccc1` has a max response of -2.7%. `Cc1c(O)cc2c(c1C)O[C@](C)(CCC[C@H](C)CCC[C@H](C)CCCC(C)C)CC2` gave a max response of -0.611%. With `CN(C(=O)CO)c1c(I)c(C(=O)NCC(O)CO)c(I)c(C(=O)NCC(O)CO)c1I` (stereo not given) the max response was -2.64%. Compound `CCCC1([C@H](O)C/C=C/[C@H]2[C@H](O)CC(=O)[C@@H]2CCCCCCC(=O)OC)CCC1` has a max response of 2.12%. Work on `NCCC(=O)[N-][C@@H](Cc1cnc[nH]1)C(=O)O.[Zn]` yielded a max response of 14.2%. Work on `CC1=C(C(=O)OCCN(Cc2ccccc2)c2ccccc2)C(c2cccc([N+](=O)[O-])c2)C(P2(=O)OCC(C)(C)CO2)=C(C)N1` (stereo not given) yielded a max response of 12.9%. Work on `c1ccc2c(CCC3CCNCC3)c[nH]c2c1` yielded a max response of -9.29%. For `CCOC(=O)Cc1cccc(-c2cc(CCCCCCc3ccc(O[C@H]4O[C@H](COC(C)=O)[C@@H](OC(C)=O)[C@H](OC(C)=O)[C@@H]4OC(C)=O)c(-c4cccc(CC(=O)OCC)c4)c3)ccc2O[C@H]2O[C@H](COC(C)=O)[C@@H](OC(C)=O)[C@H](OC(C)=O)[C@@H]2OC(C)=O)c1`, the max response was -24.7%. With `CO[C@H]1C[C@H](O[C@H]2[C@H](C)O[C@@H](O[C@@H]3/C(C)=C/C[C@@H]4C[C@@H](C[C@]5(C=C[C@H](C)[C@@H](C6CCCCC6)O5)O4)OC(=O)[C@@H]4C=C(C)[C@@H](O)[C@H]5OC/C(=C\C=C\[C@@H]3C)[C@]54O)C[C@@H]2OC)O[C@@H](C)[C@@H]1O` the max response was -11.6%. With `CC(C)(S)C(=O)N[C@@H](CS)C(=O)O` the max response was -15.4% and 8.89%. In the case of `CCN(CC)c1ccc(C(=C2C=CC(=[N+](CC)CC)C=C2)c2ccccc2)cc1`, the Potency is reported as 11.2 µM (active). `CO[C@H]1[C@@H](O)[C@H](N)[C@@H](O[C@H]2O[C@H]([C@H](C)N)CC[C@H]2N)[C@H](O)[C@@H]1N(C)C(=O)CN` gave a max response of 15.1%. Compound `C[C@]12CC[C@@H]3c4ccc(OS(=O)(=O)O)cc4CC[C@H]3[C@@H]1CCC2=O` has a max response of -15.6%. For `CO[C@@H]1[C@@H](O[C@@H]2O[C@H](C)[C@@H](O[C@H]3C[C@@](C)(O)[C@@H](OC(=O)CC(C)C)[C@H](C)O3)[C@H](N(C)C)[C@H]2O)[C@@H](CC=O)C[C@@H](C)[C@@H](O)/C=C/C=C/C[C@@H](C)OC(=O)C[C@H]1O`, the max response was 4.51% and 4.66%. `Nc1ncnc(Nc2ccc(Cl)cc2)n1` gave a max response of -12%. With `CCCC(=O)N1CCCN(c2nc(N)c3cc(OC)c(OC)cc3n2)CC1` the max response was 16.2%. Work on `CCC(C)(C)OC(=O)N[C@@H](Cc1c[nH]c2ccccc12)C(=O)N[C@@H](CCSC)C(=O)N[C@@H](CC(=O)O)C(=O)N[C@@H](Cc1ccccc1)C(N)=O` yielded a max response of -0.189%. In the case of `C=C1CC2C3CCC4=CC(=O)C=C[C@]4(C)[C@@]3(F)[C@@H](O)C[C@]2(C)[C@@]1(O)C(=O)COC(C)=O` (stereo not given in full), the max response is reported as -3.67%. For `NCCCC[C@H](NC(=O)[C@@H]1CCCN1C(=O)[C@@H]1CSSC[C@H](N)C(=O)N[C@@H](Cc2ccccc2)C(=O)N[C@@H](Cc2ccccc2)C(=O)N[C@@H](CCC(N)=O)C(=O)N[C@@H](CC(N)=O)C(=O)N1)C(=O)NCC(N)=O`, the max response was -4.07%. Work on `Cc1cc(Nc2ccccc2C(=O)O)ccc1Cl` yielded a max response of -23.6%. Compound `CC(CN(C)C)CN1c2ccccc2S(=O)(=O)c2ccccc21` (stereo not given) has a max response of -15.2%. Work on `COc1ccnc(CS(=O)c2nc3cc(OC(F)F)ccc3[nH]2)c1OC` (stereo not given) yielded a max response of -13.5%. Compound `O=[N+]([O-])c1ccc(Oc2ccc(N=C=S)cc2)cc1` has a max response of 16.5%. In the case of `CCOC(=O)COc1ccc2c(=O)cc(-c3ccccc3)oc2c1`, the max response is reported as 51.1% and 12.3%. `COC1=C(C(=O)O)N2C(=O)[C@@H](NC(=O)[C@H](N)C3=CCC=CC3)[C@H]2SC1` showed a max response of -12.6%.
